Assay [1] addresses Thyroid hormone receptor beta (Homo sapiens) (UniProt P10828). Put plainly: qHTS assay for small molecule agonists of thyroid hormone receptor beta signaling (AID 588545; calls by dose curve). In a few lines: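 Agonist activity was read as beta-lactamase CCF4 fluorescence (405 ex, 460/530 em), scaled between DMSO (0%) and 10 nM T3 (100%), then Hill-fitted for EC50 and efficacy. HEK 293 TR-UAS-bla cells in 2% charcoal/dextran FBS medium were exposed 18 h at 37 C.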
In general terms: Quantitative high-throughput screening tests each substance at several concentrations.

A short description of assay [2]: qHTS assay for small molecule antagonists of retinoid X receptor alpha signaling (AID 588546; active = well fitted inhibition curve with a large enough effect in the signal ratio, with a control signal flat, not every such curve was filed as active; the % refers to the signal ratio;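 note: cells stimulated with 9-cis-retinoic acid as agonist; % is set by controls: 0 for no effect and ±100 for the full control effect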). The conditions noted are these: HEK293T RXRa-UAS-bla, beta-lactamase ratio, antagonist mode; measured here: W530 green channel, cytotoxicity proxy. Summed up:
(§1)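 Beta-lactamase reporter inhibition, read as CCF4 fluorescence ratio (ex 405, em 460/530 nm) after 2 h at RT. HEK293T UAS-bla cells, 2500/well, were stimulated with 9-cis-RA at 500 or 100 nM final alongside test compound for 18 h at 37 C.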

For assay [3], the target named is Retinoic acid receptor RXR-alpha (Homo sapiens) (UniProt P19793). The assay is described as above. Conditions: HEK293T RXRa-UAS-bla, beta-lactamase ratio, antagonist mode. In a few lines: as §1
Retinoic acid receptor RXR-alpha (Homo sapiens), sequence (P19793 whole entry, looked up): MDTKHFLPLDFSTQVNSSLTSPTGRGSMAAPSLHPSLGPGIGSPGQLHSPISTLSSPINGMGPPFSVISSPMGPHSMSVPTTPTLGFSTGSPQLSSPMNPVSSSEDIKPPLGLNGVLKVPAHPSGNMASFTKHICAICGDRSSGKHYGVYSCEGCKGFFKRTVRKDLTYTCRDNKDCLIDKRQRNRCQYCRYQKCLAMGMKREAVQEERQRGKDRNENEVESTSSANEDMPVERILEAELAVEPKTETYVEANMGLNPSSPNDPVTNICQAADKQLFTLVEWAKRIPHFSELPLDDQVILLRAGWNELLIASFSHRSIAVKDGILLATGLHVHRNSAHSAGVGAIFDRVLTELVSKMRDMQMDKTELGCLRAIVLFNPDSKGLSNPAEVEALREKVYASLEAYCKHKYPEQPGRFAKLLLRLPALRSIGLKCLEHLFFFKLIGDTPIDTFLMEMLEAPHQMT
Assay [4] concerns the target Voltage-gated inwardly rectifying potassium channel KCNH2 (Homo sapiens) (UniProt Q12809). The experiment in a line: qHTS Assay for Small Molecule Inhibitors of the Human hERG Channel Activity (AID 588834).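 Note: top concentration of the series differs between compounds; % is set by controls: 0 for no effect and ±100 for the full control effect; lower thallium flux fluorescence means stronger hERG block; nearly all actives have a fitted effect of over 50% in size.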 In a few lines: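 U2OS cells transduced with hERG via BacMam (MOI ~100), plated 2000/well, loaded with FluxOR thallium dye, compound ~10 min, then stimulation buffer; fluorescence decrease read kinetically; AC50 from Hill fits.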

The target in assay [5] is Luciferin 4-monooxygenase (Photinus pyralis) (UniProt P08659). The experiment in a line: Biochemical firefly luciferase enzyme assay for NPC (AID 624030).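 Note: purified P. pyralis luciferase at 10 nM with luciferin and ATP substrate; 0% = DMSO and -100% = full luciferase inhibition by PTC124 control; nearly all actives have a fitted effect of over 70% in size.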 In a few lines:
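Purified P. pyralis luciferase at 10 nM in 50 mM Tris Acetate (final), luminescence read within 5 minutes of enzyme addition to compounds. Activity normalised to PTC124 versus DMSO; concentration-response curves classed by r2, magnitude and activity.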

The nature of assay [6]: S16 Schwann cell viability assay (CellTiter-Glo assay) (AID 624031).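 Note: native untransfected S16 rat Schwann cells; plate controls were DMSO-treated cells for no effect and cell-free wells for full effect; nearly all actives have a fitted effect of over 70% in size.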 In a few lines: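 Cells were seeded at 500-750 per well in phenol red-free DMEM with 10% FBS and left overnight. Compounds or DMSO were pinned in, incubation ran 24 h at 37 °C/5% CO2, then CellTiter-Glo reagent was added and luminescence measured.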
A general note: ATP-based viability assays read luminescence as a measure of living cells.

Assay [7] can be described thus: S16 Schwann cell PMP22 intronic element firefly luciferase assay (AID 624032).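 Note: plate controls were DMSO for no effect and PTC124 positive control mean for full effect; nearly all actives have a fitted effect of over 30% in size.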 Summed up:
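Rat S16 Schwann cells stably carrying firefly luciferase driven by a PMP22 intronic element, in 10% FBS, treated 24 h at 37 C. ONE-Glo luminescence normalized to PTC124 control and DMSO (0%); curves classed by r2, magnitude and activity.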

A short description of assay [8]: S16 Schwann cell PMP22 intronic element beta-lactamase assay (AID 624044; calls by dose curve;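 note: 0% = DMSO and -100% = potassium clavulanate positive control; nearly all actives have a fitted effect of over 15% in size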). Conditions: S16 rat Schwann cells, PMP22 element beta-lactamase FRET, 24 h; ratio activity, negative = inhibition: at 38.3 µM (top of the series) unless noted. In a few lines:
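Rat S16 Schwann cells with beta-Lac driven by a PMP22 intronic element, compound-treated 24 h at 37 °C. LiveBLAzer FRET B/G read: 460 nm normalized to potassium clavulanate vs DMSO; 535 nm FRET as viability; concentration-effect curves classified.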

Assay [9] can be described thus: qHTS assay for small molecule agonists of the antioxidant response element (ARE) signaling pathway (AID 651741; active = well fitted activation curve with a large enough effect in the signal ratio; the % refers to the signal ratio; note: potency is the fitted concentration of half-maximal effect; for activation: % of control where 0% means no effect). Summed up:
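CellSensor ARE-bla HepG2 cells (2,000/well) carrying ARE-driven beta-lactamase, exposed 16 h at 37 C. LiveBLAzer B/G FRET substrate added for 2 h at room temperature; fluorescence intensity read.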

A short description of assay [10]: qHTS assay for small molecule activators of the p53 signaling pathway (AID 651743; active = well fitted activation curve with a large enough effect in the signal ratio, not every such curve was filed as active; the % refers to the signal ratio; note: potency is the fitted concentration of half-maximal effect; for activation: % of control where 0% means no effect). Conditions: HCT-116 p53RE-bla, beta-lactamase FRET ratio, 16 h; activation: stronger effect = higher value. Summed up:
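p53RE-bla HCT-116 cells carrying a beta-lactamase reporter under p53 response elements were exposed to compounds for 16 hours at 37 C. Reporter activity read as fluorescence after 2 hours at room temperature with LiveBLAzer B/G FRET substrate.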

Assay [11] can be described thus: qHTS assay for small molecule disruptors of the mitochondrial membrane potential - 1 hr assay (AID 651754; calls by dose curve; note: % is set by controls: 0 for no effect and ±100 for the full control effect; nearly all actives have a fitted effect of over 35% in size). In a few lines: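 HepG2, 2,000 cells/well, overnight attachment; cpd or DMSO 1 hr, 37C/5% CO2; Mito-MPS dye 30 min, 37C; fluorescence monomer (490/535) and aggregate (540/590).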
The nature of assay [12]: qHTS assay for small molecule disruptors of the mitochondrial membrane potential - 5 hr assay (AID 651755; calls by dose curve; note: % is set by controls: 0 for no effect and ±100 for the full control effect; nearly all actives have a fitted effect of over 40% in size). Summed up: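 HepG2 cells (2,000/well), attached overnight, exposed to compound 5 hr at 37C, then Mito-MPS dye 30 min. Fluorescence read for monomers (490/535 nm) and aggregates (540/590 nm).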
Assay [13] addresses Tumor necrosis factor (Homo sapiens) (UniProt P01375). The experiment in a line: qHTS assay to identify small molecules that stimulate Tumor Necrosis Factor-alpha (TNF-alpha) secretion (AID 651757; active = well fitted curve in the direction sought with a large enough effect in the signal ratio; the % refers to the signal ratio; note: potency is the fitted concentration of half-maximal effect). Summed up: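 Read-out is HTRF, a TR-FRET sandwich of cryptate- and XL665-labeled anti-TNF-alpha antibodies detecting cytokine secreted by THP-1 cells. Cells had been incubated with test compounds at 37 C for 17 hrs beforehand.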

Assay [14] can be described thus: qHTS assay to identify small molecules that stimulate interleukin-8 (IL-8) secretion (AID 651758; active = well fitted activation curve with a large enough effect in the signal ratio; the % refers to the signal ratio; note: potency is the fitted concentration of half-maximal effect; for activation: 0% is about no effect). Summed up:
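THP-1 cells (2000/well) exposed to compound 16 h at 37 C; secreted IL-8 then detected by HTRF with cryptate- and XL665-labelled anti-IL-8 antibody pair after 1-3 h at room temperature.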

Where “and” joins values, the source holds several entries; their conditions need not be identical. Equal values may be shown once. Inconclusive results are not listed. Calls of active or inactive are those of the source. Unless noted, calls come from the whole dose curve; as a rule, active = well fitted curve in the direction sought with a large enough effect; inconclusive = small, poorly fitted or top-dose-only effect, or another doubt; inactive = no such curve, though single readings can be large; an effect the other way counts as inactive or inconclusive.

Thyroid hormone receptor beta (Homo sapiens), sequence (P10828 whole entry, looked up): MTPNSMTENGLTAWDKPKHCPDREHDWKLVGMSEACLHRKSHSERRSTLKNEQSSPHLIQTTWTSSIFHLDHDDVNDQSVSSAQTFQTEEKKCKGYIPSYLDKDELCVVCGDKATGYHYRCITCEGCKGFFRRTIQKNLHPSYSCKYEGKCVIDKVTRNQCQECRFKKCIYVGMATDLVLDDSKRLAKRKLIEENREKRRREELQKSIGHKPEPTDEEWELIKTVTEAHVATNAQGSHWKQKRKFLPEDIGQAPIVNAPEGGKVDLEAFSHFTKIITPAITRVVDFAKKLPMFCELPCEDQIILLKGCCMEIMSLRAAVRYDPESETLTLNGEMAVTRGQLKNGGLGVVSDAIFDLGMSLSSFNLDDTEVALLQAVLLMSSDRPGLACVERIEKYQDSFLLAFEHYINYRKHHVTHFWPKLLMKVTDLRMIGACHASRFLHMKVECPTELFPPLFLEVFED
Luciferin 4-monooxygenase (Photinus pyralis), sequence (P08659 whole entry, looked up): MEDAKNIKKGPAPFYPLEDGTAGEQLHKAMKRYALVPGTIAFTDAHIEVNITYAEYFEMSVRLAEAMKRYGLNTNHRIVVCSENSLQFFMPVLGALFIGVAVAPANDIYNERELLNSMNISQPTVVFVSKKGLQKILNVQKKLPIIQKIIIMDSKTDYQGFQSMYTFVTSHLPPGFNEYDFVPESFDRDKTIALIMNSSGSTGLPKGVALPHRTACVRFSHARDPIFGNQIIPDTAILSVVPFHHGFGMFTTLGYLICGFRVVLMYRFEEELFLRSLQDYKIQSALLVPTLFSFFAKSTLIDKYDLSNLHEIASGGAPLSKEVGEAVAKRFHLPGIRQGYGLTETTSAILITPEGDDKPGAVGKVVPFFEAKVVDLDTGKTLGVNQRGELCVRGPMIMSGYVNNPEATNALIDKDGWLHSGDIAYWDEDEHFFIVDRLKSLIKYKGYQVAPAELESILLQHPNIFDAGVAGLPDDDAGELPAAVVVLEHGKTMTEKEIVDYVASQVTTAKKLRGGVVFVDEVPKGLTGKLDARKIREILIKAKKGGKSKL
Tumor necrosis factor (Homo sapiens), sequence (P01375 whole entry, looked up): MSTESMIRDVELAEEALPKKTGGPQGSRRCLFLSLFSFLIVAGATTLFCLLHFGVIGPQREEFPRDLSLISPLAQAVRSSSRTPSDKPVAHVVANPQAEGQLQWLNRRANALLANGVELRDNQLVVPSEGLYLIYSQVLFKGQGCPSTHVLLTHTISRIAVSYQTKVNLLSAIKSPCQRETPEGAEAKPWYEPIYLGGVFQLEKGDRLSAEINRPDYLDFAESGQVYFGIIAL
Voltage-gated inwardly rectifying potassium channel KCNH2 (Homo sapiens), sequence (Q12809 whole entry, looked up): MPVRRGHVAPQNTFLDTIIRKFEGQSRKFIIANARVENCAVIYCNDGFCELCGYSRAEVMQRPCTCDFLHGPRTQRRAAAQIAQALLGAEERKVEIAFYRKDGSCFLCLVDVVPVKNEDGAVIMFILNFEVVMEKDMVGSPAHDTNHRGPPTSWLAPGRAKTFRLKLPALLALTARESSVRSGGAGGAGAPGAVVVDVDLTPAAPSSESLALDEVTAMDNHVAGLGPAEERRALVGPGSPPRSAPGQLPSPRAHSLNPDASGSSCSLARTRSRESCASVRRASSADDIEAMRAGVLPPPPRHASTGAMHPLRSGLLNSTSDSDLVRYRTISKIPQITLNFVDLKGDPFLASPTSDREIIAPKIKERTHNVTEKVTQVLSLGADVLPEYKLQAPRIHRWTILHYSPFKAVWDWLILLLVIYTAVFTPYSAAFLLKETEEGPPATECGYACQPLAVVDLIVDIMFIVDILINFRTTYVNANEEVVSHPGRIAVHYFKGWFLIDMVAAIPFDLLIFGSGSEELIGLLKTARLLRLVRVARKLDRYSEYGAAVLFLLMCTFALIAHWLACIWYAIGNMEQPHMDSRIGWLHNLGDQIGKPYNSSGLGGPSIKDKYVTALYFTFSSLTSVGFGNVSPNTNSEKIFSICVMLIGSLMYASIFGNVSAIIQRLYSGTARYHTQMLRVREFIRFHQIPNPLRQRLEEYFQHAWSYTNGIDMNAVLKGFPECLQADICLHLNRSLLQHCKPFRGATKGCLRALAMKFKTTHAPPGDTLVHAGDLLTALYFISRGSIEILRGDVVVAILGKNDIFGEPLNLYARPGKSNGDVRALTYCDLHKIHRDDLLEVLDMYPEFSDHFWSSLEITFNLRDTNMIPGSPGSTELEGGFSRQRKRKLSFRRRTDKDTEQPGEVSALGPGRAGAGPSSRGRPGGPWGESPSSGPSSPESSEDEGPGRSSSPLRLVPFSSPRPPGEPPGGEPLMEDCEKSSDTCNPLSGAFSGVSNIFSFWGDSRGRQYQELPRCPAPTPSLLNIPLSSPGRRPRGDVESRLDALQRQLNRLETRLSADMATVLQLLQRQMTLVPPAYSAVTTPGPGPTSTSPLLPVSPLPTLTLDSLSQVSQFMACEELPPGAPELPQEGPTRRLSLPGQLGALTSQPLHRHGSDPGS

As for `CN(CCO)CC(O)Cn1cnc2c1c(=O)n(C)c(=O)n2C` (stereo not given) (tested in a mixture with another compound), the compound was called inactive in [1]. Besides, the max response in assay [2] was -4.33%; in [3] it was -3.95% (inactive). For the same compound, the Potency result in [4], in [5], in assay [6], in assay [7] and in [9] was “inactive” throughout. Also, the ratio activity, negative = inhibition in assay [8] was 1.27% (inactive).

`CCCCCCCCCCCCCCCCCC(=O)OC[C@@H](O)[C@H]1OC[C@H](O)[C@H]1O`: the compound was classed as inactive in assay [1]. Moreover, the max response in assay [2] was -3.05%; in [3], -7.79% (inactive). Also, the Potency entry in assay [4], in [5], in assay [6], in [7] and in assay [9] was “inactive” in each case. Besides, in assay [8], the ratio activity, negative = inhibition is 1.3% (inactive). Besides, in assay [10], the activation is -1.65% (inactive).

As to `Nc1ncnc2c1ncn2[C@H]1CC[C@@H](CO)O1`, the result in assay [1] was inactive. The max response in [2] was 0.911%; in assay [3], -6.41% (inactive). The Potency result in [4], in [5], in [6], in assay [7], in [9] and in assay [11] was “inactive” throughout. The Potency entry in assay [12], in assay [13] and in assay [14] was “inactive” each time. For the same compound, the activation in [10] is -6.3% (inactive) and -2.15% (inactive).

Take `O=C(OCc1ccccc1)c1ccc(O)cc1`: in [1], the call was inactive. Further, the values for the max response in [2] and in [3] were -3.09% and -35.8% (inactive), respectively. Moreover, the Potency result in assay [4], in assay [6] and in assay [7] was “inactive” in each case. Besides, the activation in [10] was -6.7% (inactive).

Take `Nc1nccs1`: the compound was classed as inactive in assay [1]. Further, the max response was -5.85% in assay [2] and 4.13% (inactive) in assay [3]. The Potency result in assay [4], in assay [5], in assay [6], in assay [7], in assay [9] and in assay [13] was “inactive” throughout. The activation in assay [10] is 2.07% (inactive).

As to `C[C@H]1O[C@@H](O[C@H]2[C@@H](O)C[C@H](O[C@H]3[C@@H](O)C[C@H](O[C@H]4CC[C@@]5(C)[C@H](CC[C@@H]6[C@@H]5C[C@@H](O)[C@]5(C)[C@@H](C7=CC(=O)OC7)CC[C@]65O)C4)O[C@@H]3C)O[C@@H]2C)C[C@H](O)[C@@H]1O`, the compound was called inactive in [1]. The Potency entry in assay [4], in [5], in [6] and in assay [7] was “inactive” throughout. The Potency in [13] is 0.376 µM (active).

`C[Si](C)(C)O[Si](C)(C)C`: the compound was called inactive in [1]. For the same compound, the max response in [2] was -6.12%; in assay [3] it was -23.1% (inactive). For the same compound, the Potency entry in assay [4], in assay [5], in assay [6], in [7] and in assay [9] was “inactive” in each case. In addition, in [10], the activation was -3.5% (inactive).

As to `CO/N=C(/C(=O)N[C@@H]1C(=O)N2C(C(=O)O)=C(COC(N)=O)CS[C@H]12)c1ccco1`, in assay [1], the outcome was inactive. Also, the max response in assay [2] is -0.122%; in assay [3], -5.55% (inactive). Further, the Potency result in [4], in assay [6], in assay [7], in assay [11], in [12] and in [13] was “inactive” throughout. The ratio activity, negative = inhibition in [8] is 0.236% (inactive). Also, the Potency in [9] is 42.2 µM (active). In assay [10], the activation was 1.84% (inactive).

For the compound `O=c1n(CC2CO2)c(=O)n(CC2CO2)c(=O)n1CC1CO1` (stereo not given), the call in [1] was inactive. Moreover, the max response is 19.5% in assay [2] and -59.1% (inactive) in assay [3]. Further, the Potency entry in assay [5], in assay [6], in [11] and in assay [12] was “inactive” in each case. Moreover, the ratio activity, negative = inhibition in [8] was -25.3% (inactive). Also, the Potency in assay [9] is 7.5 µM (active) and 6.86 µM (active); in assay [10] it was 15.8 µM (active) and 39.8 µM (active).

On to `NC(N)=O`, for which the outcome in assay [1] was inactive. Besides, the max response in assay [2] was -4.99%; in assay [3], -5.2% (inactive). In addition, the Potency result in assay [4], in [5], in [6], in assay [7], in assay [11] and in assay [12] was “inactive” in each case. Besides, the Potency entry in [13] was “inactive”. Also, the ratio activity, negative = inhibition in [8] was 0.531% (inactive).

`OCc1ccccc1`: in assay [1], the compound was classed as inactive. In addition, the max response in [2] is -9.58%; in assay [3], -2.03% (inactive). Also, the Potency result in assay [4], in [5], in [6], in assay [7], in assay [11] and in [12] was “inactive” throughout. Besides, the Potency entry in assay [13] and in assay [14] was “inactive” throughout. Also, the ratio activity, negative = inhibition in [8] was -1.75% (inactive).

As to `OCC(O)CO`, the outcome in assay [1] was inactive. Further, the max response in assay [2] is -6.53% and 10.4%; in [3], 0.797% (inactive) and 12.5% (inactive). Moreover, the Potency entry in [4], in [5], in [7], in assay [11], in assay [12] and in assay [13] was “inactive” each time. Also, in assay [8], the ratio activity, negative = inhibition is 2.96% (inactive). Further, the activation in assay [10] is -2.04% (inactive) and 0.703% (inactive).

Consider `c1ccc2ccccc2c1`, for which the result in [1] was inactive. Moreover, the max response in assay [2] was -9.07% and -13.7%; in assay [3], 0.585% (inactive) and 18.2% (inactive). Further, the Potency entry in [4], in assay [5], in assay [6], in assay [7], in assay [9] and in assay [13] was “inactive” each time. In addition, the activation in assay [10] was -7.12% (inactive) and -1.33% (inactive).

For `CO[C@@H]1[C@H](OC(=O)/C=C/C=C/C=C/C=C/C(=O)O)CC[C@]2(CO2)[C@H]1[C@@]1(C)O[C@@H]1CC=C(C)C`, the call in [1] was inactive. Further, the max response is -0.294% in assay [2] and 18.1% (inactive) in [3]. For the same compound, in assay [4], the Potency result was “inactive”. For the same compound, the Potency in assay [9] was 13.7 µM (active). For the same compound, the activation in assay [10] was -4.17% (inactive).

With `Oc1cccc(O)c1O`, in assay [1], the compound was classed as inactive. Further, the max response in assay [2] is -1.33%; in assay [3], -0.897% (inactive). Besides, the Potency result in assay [4], in assay [5], in assay [6], in assay [7] and in [12] was “inactive” in each case. Further, the ratio activity, negative = inhibition in assay [8] was -1.18% (inactive). In addition, the Potency in assay [9] is 5.96 µM (active); in assay [14], 75 µM (active). Besides, the activation in [10] was 2.6% (inactive).

As to `OCl`, the call in [1] was inactive. In addition, the values for the max response in assay [2] and in assay [3] were 1.84% and 40.5% (inactive), respectively. Also, the Potency entry in assay [4], in assay [5], in assay [6], in assay [7], in assay [9] and in [11] was “inactive” in each case. In addition, the Potency entry in assay [12] and in assay [13] was “inactive” each time. Moreover, in assay [10], the activation was -2.68% (inactive).

The values above are taken from PubChem BioAssay (NCATS).
